According to PubChem BioAssay (NCATS):
Where “and” joins values, the source holds several entries; their conditions need not be identical. Equal entries are not always repeated. Calls of active or inactive are those of the source. A call without a number means that no potency is given here. Unless noted, the call rests on the fitted dose curve.

test system: not listed separately; experiment: qHTS Assay for Identification of Small Molecule Inducers of Hypoxia Response (AID 2120; active means well fitted curve in the direction sought with a large enough effect in the signal ratio, with a control signal flat, not every such curve was filed as active; inconclusive means small, poorly fitted or top-dose-only effect, or a change in a side signal; inactive means no such curve, though single readings can be large or run the other way; the % refers to the signal ratio); conditions: hypoxia response reporter cells, beta-lactamase ratio readout; series mostly up to 104 µM
Method in brief: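 ME-180 HRE-bla cells plated in Opti-MEM/0.5% dialyzed FBS, rested 4-5 h, then dosed with compound titrations by pin tool. After 17 h at 37 degrees C, CCF4 dye loaded 2.5 h at RT; 460/530 nm ratio gave %Activity and AC50.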

Row | SMILES | outcome
1 | CCCN(CCC)C(=O)SCC | inactive
2 | COc1ccc2nc(N)sc2c1 | inactive
3 | ClCCCl | inactive
4 | CCC(O)OC(O)CC (centres undefined) | inactive
5 | C=Cc1ccccc1Cl | inactive
6 | c1ccc2c(c1)c1cccc3ccc4cccc2c4c31 | inactive
7 | Cc1cccc([N+](=O)[O-])c1C | inactive
8 | CCCCCCCCO | inactive
9 | CC(C)=CCCC(C)CCO (centres undefined) | inactive
10 | O=[N+]([O-])c1cccc(Cl)c1Cl | inactive
11 | CCO[Si](CCCN)(OCC)OCC | inactive
12 | Clc1cc(Cl)c(Cl)cc1Cl | inactive
13 | CCO | inactive
14 | C=CC(=O)OCCOCCOCCOCCOC(=O)C=C | inactive
15 | Clc1cc(Cl)c(Cl)c(Cl)c1Cl | inactive
16 | CCCCC(CC)CN (centres undefined) | inactive
17 | O=NO | inactive
18 | c1ccc2c(c1)[nH]c1ccccc12 | inactive
19 | OCCNCCO | inactive
20 | Nc1ccc(Cl)cc1Cl | inactive
21 | CCC(C)c1ccccc1O (centres undefined) | inactive
22 | CC1=CC(C)(C)Nc2ccccc21 | inactive
23 | CN(C)C=O | inactive
24 | Cc1ccc(N)c([N+](=O)[O-])c1 | inactive
25 | CCCCOCCO | inactive
26 | CC(=O)OC/C=C(\C)CCC=C(C)C | inactive

biological target: Ubiquitin carboxyl-terminal hydrolase 1 (Homo sapiens) (UniProt O94782); experiment: Inhibitors of USP1/UAF1: Pilot qHTS (AID 504865; active means well fitted inhibition curve with a large enough effect; inconclusive means small, poorly fitted or top-dose-only effect;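 further: rhodamine fluorescence freed from ubiquitin-rhodamine substrate followed over time; top concentration of the series differs between compounds; nearly all actives have a fitted effect of over 35% in size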); conditions: purified USP1/UAF1, Ub-rhodamine cleavage fluorescence; series mostly up to 54.9 µM
Sequence (O94782 whole entry, looked up): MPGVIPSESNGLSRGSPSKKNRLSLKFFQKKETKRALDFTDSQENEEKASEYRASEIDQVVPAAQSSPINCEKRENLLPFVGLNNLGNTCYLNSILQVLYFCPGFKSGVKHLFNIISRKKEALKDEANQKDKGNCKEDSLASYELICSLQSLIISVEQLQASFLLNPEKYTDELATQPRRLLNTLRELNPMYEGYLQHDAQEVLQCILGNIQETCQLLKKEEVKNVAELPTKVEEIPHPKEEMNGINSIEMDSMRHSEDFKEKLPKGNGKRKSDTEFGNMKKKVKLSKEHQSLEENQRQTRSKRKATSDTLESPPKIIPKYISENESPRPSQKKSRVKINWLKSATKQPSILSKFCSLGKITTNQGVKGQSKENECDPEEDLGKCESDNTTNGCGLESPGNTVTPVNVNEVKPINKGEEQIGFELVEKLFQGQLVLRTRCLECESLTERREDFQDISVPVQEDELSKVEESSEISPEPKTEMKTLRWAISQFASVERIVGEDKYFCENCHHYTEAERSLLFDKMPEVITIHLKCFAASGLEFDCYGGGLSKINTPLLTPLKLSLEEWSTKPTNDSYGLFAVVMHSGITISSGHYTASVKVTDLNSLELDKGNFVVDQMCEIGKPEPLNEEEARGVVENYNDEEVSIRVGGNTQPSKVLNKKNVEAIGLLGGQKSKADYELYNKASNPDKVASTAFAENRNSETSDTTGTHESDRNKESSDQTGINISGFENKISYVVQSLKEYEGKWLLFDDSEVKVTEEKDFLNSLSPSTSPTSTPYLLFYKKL
Method in brief: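 Kinetic fluorescence assay: 1nM USP1/UAF1, 15 min compound preincubation, then 150nM Ub-Rho; 480/540 nm.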

Row | SMILES | Potency
27 | COc1ccccc1-c1nc(NC2CC2)c2ccccc2n1 | inactive
28 | COc1ccc2[nH]cc(CCNc3ncnc4ccc(-c5cccc(C#N)c5)cc34)c2c1 | inactive
29 | CCNc1ncc2ncc(=O)n(Cc3ccc(F)cc3)c2n1 | inactive
30 | CC(C)=CCCC(C)CCO (centres undefined) | inactive
31 | Cc1ccccc1-c1ccc2ncnc(NCCN3CCOCC3)c2c1 | inactive
32 | COc1ccccc1CNc1nc(-c2ccc(C(=O)N(C)C)cc2)nc2ccccc12 | inactive
33 | COc1ccc2[nH]cc(CCNc3ncncc3-c3ccccc3C(F)(F)F)c2c1 | inactive
34 | CCNc1ncc2nc(CCc3ccccc3)c(=O)n(C3CC3)c2n1 | inactive
35 | CN1CCN(c2nc(-c3cccnc3)nc3ccccc23)CC1 | inactive
36 | CN(C)C(=O)c1ccc(-c2nc(Nc3ccccc3)c3ccccc3n2)cc1 | inactive
37 | COc1cccc(Cn2c(=O)cnc3cnc(N(C)C)nc32)c1 | inactive
38 | COCCn1c(=O)c(-c2cccc(C#N)c2)nc2cnc(Oc3cccc(Cl)c3)nc21 | inactive
39 | CN1CCN(c2nc(-c3ccoc3)nc3ccccc23)CC1 | inactive
40 | CN(C)c1nc(-c2cccc(NS(C)(=O)=O)c2)nc2ccccc12 | inactive

biological target: Estrogen receptor (Homo sapiens) (UniProt P03372); experiment: qHTS assay for small molecule antagonists of estrogen receptor alpha signaling (AID 588513; active means well fitted curve in the direction sought with a large enough effect in the signal ratio, with a control signal flat, not every such curve was filed as active; inconclusive means small, poorly fitted or top-dose-only effect, or effect the other way, or a change in a side signal; inactive means no such curve, though single readings can be large or run the other way; the % refers to the signal ratio; further: potency means the concentration at half of the fitted maximal effect); conditions: ER-alpha-UAS-bla HEK293, beta-lactamase ratio, antagonist mode; series mostly up to 76.9 µM
Sequence (P03372 whole entry, looked up): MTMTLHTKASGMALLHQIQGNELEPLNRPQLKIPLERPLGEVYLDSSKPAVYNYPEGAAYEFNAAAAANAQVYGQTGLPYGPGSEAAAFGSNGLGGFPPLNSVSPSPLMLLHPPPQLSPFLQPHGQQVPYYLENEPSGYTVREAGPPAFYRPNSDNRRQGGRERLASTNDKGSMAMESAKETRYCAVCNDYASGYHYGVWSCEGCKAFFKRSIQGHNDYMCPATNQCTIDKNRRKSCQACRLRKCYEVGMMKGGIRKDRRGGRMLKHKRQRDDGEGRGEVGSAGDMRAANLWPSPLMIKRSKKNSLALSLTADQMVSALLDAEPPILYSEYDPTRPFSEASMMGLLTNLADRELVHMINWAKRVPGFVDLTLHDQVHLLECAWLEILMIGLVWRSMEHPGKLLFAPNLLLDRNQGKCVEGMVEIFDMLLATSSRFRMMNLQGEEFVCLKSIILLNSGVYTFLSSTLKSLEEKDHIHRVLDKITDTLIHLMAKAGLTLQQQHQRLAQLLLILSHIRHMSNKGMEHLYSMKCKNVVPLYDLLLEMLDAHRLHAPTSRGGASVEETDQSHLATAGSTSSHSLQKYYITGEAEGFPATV
Method in brief: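 Cells were plated at 5000/well and incubated 4 h at 37 C. Compounds were added as 1:2 dilution series, duplicates. 17-beta-estradiol (0.5nM final) was added for 18 h before CCF4 detection.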

Row | SMILES | Potency
41 | CCCN(CCC)C(=O)SCC | inactive
42 | COc1ccc2nc(N)sc2c1 | inactive
43 | ClCCCl | inactive
44 | CCC(O)OC(O)CC (centres undefined) | inactive
45 | C=Cc1ccccc1Cl | inactive
46 | c1ccc2c(c1)c1cccc3ccc4cccc2c4c31 | inactive
47 | Cc1cccc([N+](=O)[O-])c1C | inactive
48 | CCCCCCCCO | inactive
49 | CC(C)=CCCC(C)CCO (centres undefined) | inactive
50 | O=[N+]([O-])c1cccc(Cl)c1Cl | inactive
51 | CCO[Si](CCCN)(OCC)OCC | inactive
52 | Clc1cc(Cl)c(Cl)cc1Cl | inactive
53 | CCO | inactive
54 | C=CC(=O)OCCOCCOCCOCCOC(=O)C=C | 39.8 µM [inconclusive] (active)
55 | Clc1cc(Cl)c(Cl)c(Cl)c1Cl | inactive
56 | CCCCC(CC)CN (centres undefined) | inactive
57 | c1ccc2c(c1)[nH]c1ccccc12 | inactive
58 | OCCNCCO | inactive
59 | Nc1ccc(Cl)cc1Cl | inactive
60 | CC1=CC(C)(C)Nc2ccccc21 | inactive
61 | CN(C)C=O | inactive
62 | Cc1ccc(N)c([N+](=O)[O-])c1 | inactive
63 | CCCCOCCO | inactive
64 | CC(=O)OC/C=C(\C)CCC=C(C)C | inactive

biological target: Estrogen receptor (Homo sapiens) (UniProt P03372); experiment: qHTS assay for small molecule agonists of estrogen receptor alpha signaling (AID 588514); conditions: ER-alpha-UAS-bla HEK293, beta-lactamase ratio, 18 h; series mostly up to 76.8 µM; further: nearly all actives have a fitted effect of over 70% in size
Method in brief: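 Cells were plated at 5000/well, incubated 4 hrs at 37 C, dosed with compound titration series, incubated 18 hrs at 37 C, loaded with CCF4 dye for 2 hrs at RT, then fluorescence was read.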

Row | SMILES | Potency
65 | CCCN(CCC)C(=O)SCC | inactive
66 | COc1ccc2nc(N)sc2c1 | inactive
67 | ClCCCl | inactive
68 | CCC(O)OC(O)CC (centres undefined) | inactive
69 | C=Cc1ccccc1Cl | inactive
70 | c1ccc2c(c1)c1cccc3ccc4cccc2c4c31 | inactive
71 | Cc1cccc([N+](=O)[O-])c1C | inactive
72 | CCCCCCCCO | inactive
73 | CC(C)=CCCC(C)CCO (centres undefined) | inactive
74 | O=[N+]([O-])c1cccc(Cl)c1Cl | inactive
75 | CCO[Si](CCCN)(OCC)OCC | inactive
76 | Clc1cc(Cl)c(Cl)cc1Cl | inactive
77 | CCO | inactive
78 | Clc1cc(Cl)c(Cl)c(Cl)c1Cl | inactive
79 | CCCCC(CC)CN (centres undefined) | inactive
80 | c1ccc2c(c1)[nH]c1ccccc12 | inactive
81 | OCCNCCO | inactive
82 | Nc1ccc(Cl)cc1Cl | inactive
83 | CC1=CC(C)(C)Nc2ccccc21 | inactive
84 | CN(C)C=O | inactive
85 | Cc1ccc(N)c([N+](=O)[O-])c1 | inactive
86 | CCCCOCCO | inactive
87 | CC(=O)OC/C=C(\C)CCC=C(C)C | inactive

biological target: Androgen receptor (Homo sapiens) (UniProt P10275); experiment: qHTS assay for small molecule agonists of androgen receptor signaling (AID 588515; active means well fitted curve in the direction sought with a large enough effect in the signal ratio, with a control signal flat; inconclusive means small, poorly fitted or top-dose-only effect, or effect the other way, or a change in a side signal; inactive means no such curve, though single readings can be large or run the other way; the % refers to the signal ratio); conditions: AR-UAS-bla HEK293, beta-lactamase ratio, agonist 16 h; hits give high values
Sequence (P10275 whole entry, looked up): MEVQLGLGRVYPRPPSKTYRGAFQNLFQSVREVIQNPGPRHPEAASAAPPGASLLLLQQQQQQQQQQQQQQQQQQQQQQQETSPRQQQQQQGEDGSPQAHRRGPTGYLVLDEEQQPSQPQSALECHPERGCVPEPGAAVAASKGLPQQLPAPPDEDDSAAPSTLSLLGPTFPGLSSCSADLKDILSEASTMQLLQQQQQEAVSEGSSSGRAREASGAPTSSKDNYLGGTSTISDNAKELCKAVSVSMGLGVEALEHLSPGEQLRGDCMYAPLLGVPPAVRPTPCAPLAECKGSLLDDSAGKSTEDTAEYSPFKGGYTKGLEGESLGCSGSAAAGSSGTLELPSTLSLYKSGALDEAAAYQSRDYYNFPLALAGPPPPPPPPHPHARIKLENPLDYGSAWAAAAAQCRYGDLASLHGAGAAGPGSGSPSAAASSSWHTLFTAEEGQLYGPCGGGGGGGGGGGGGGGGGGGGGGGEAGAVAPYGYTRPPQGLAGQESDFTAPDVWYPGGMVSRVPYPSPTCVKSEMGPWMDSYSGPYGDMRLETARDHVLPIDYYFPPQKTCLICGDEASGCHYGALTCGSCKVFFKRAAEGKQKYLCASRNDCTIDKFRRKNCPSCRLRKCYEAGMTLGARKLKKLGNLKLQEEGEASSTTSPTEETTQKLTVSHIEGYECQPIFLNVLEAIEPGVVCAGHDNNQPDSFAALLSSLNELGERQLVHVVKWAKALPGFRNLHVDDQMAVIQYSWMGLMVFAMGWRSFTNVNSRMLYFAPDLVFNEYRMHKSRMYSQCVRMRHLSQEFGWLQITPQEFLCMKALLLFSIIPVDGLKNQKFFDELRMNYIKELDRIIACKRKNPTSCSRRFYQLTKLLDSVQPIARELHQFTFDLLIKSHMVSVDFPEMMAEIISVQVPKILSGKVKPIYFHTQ
Method in brief: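 EC50 and efficacy came from Hill fits of titrations (up to 92 uM) normalized to 30 nM R1881 as 100% and DMSO as 0%. Compound exposure was 16 h at 37 C on AR-UAS-bla HEK293 cells, with a 405/460/530 nm CCF4 fluorescence read.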

Row | SMILES | activation
88 | CCCN(CCC)C(=O)SCC | 12.4% (inactive) and -3.98% (inactive)
89 | COc1ccc2nc(N)sc2c1 | 3.27% (inactive) and 6.72% (inactive)
90 | C=Cc1ccccc1Cl | -2.34% (inactive)
91 | Cc1cccc([N+](=O)[O-])c1C | 2.99% (inactive) and 5.65% (inactive)
92 | CC(C)=CCCC(C)CCO (centres undefined) | 11% (inactive) and 2.32% (inactive)
93 | CCO | 30.9% (inactive)
94 | CCCCC(CC)CN (centres undefined) | 5.31% (inactive) and -4.67% (inactive)
